From PubChem BioAssay (NCATS)
Values joined by “and” are separate entries in the source; they are usually repeats but may differ in a detail not shown here. Equal values may be shown once. Inconclusive results are not listed. Entries that show only a call come without a potency. Unmarked numbers belong to inactive results. Active and inactive are the calls of the source. Calls come from the whole dose curve; as a rule, active = well fitted curve in the direction sought with a large enough effect; inconclusive = small, poorly fitted or top-dose-only effect, or another doubt; inactive = no such curve, though single readings can be large; an effect the other way counts as inactive or inconclusive.

Legend:
[1] = molecular target: Cellular tumor antigen p53 (Homo sapiens) (UniProt P04637); experiment: Primary qHTS for small molecule compounds that upregulate eGFP-tagged delta133p53alpha (in N-terminal) cells. (AID 2060322); conditions: NCI-H358 eGFP-delta133p53alpha fluorescence, 24 h; activation: hits give high values; note: series mostly up to about 56 µM; nearly all actives have a fitted effect of over 75% in size
Chain of Cellular tumor antigen p53 (Homo sapiens) (P04637 whole entry, looked up): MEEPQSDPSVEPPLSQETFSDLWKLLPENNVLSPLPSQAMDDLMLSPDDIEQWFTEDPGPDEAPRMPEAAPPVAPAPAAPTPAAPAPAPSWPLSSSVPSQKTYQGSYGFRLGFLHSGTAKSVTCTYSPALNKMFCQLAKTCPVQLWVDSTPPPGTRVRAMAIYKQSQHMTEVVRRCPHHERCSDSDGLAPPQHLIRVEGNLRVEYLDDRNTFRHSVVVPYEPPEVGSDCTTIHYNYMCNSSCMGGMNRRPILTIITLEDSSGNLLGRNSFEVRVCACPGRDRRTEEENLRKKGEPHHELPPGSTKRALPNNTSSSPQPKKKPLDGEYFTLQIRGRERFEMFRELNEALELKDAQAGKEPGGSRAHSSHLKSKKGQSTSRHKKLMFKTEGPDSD
Method in brief: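 NCI-H358 cells pre-induced 24 h with 10 ng/ml doxycycline to express N-terminal eGFP-delta133p53alpha, then dosed 24 h at 37C without doxycycline; fixed, Hoechst-stained, GFP intensity by laser scanning cytometry, normalized to DMSO (0%) and 57.5 uM 5-azacytidine (100%).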

[2] = molecular target: Aldehyde dehydrogenase, mitochondrial (Homo sapiens) (UniProt P05091); experiment: qHTS for Inhibitors of the Aldehyde Dehydrogenase Family (ALDH2) Primary screen (AID 2061308); note: nearly all actives have a fitted effect of over 55% in size
[3] = molecular target: Retinaldehyde dehydrogenase 3 (Homo sapiens) (UniProt P47895); experiment: qHTS for Inhibitors of the Aldehyde Dehydrogenase Family (ALDH1A3) Primary screen (AID 2061315)
[4] = BET inhibitor-based combinations targeting novel dependencies in MECOM-rearranged (r) AML: HNT-34 cell line (AID 2202234); note: potency is the fitted concentration of half-maximal effect; nearly all actives have a fitted effect of over 35% in size
Method in brief: (§1)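 Luminescent ATP readout (CellTiter-Glo, 15 min at room temperature) after 48 hr drug exposure gave viability. Dose-response curves, normalized to DMSO and empty-well controls, were summarized as area under the curve and its mean-centred Z-score.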

[5] = BET inhibitor-based combinations targeting novel dependencies in MECOM-rearranged (r) AML: UCSD-AML1 cell line (AID 2202235); note: nearly all actives have a fitted effect of over 40% in size; note: potency is the fitted concentration of half-maximal effect
Method in brief: as §1

[6] = BET inhibitor-based combinations targeting novel dependencies in MECOM-rearranged (r) AML: AML-191 cell line (AID 2202236; note: potency is the fitted concentration of half-maximal effect; nearly all actives have a fitted effect of over 35% in size)
Method in brief: (§2)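 Luminescent ATP readout (CellTiter-Glo) after 48 hr drug exposure gives viability. Curves span 11 concentrations and are normalized to DMSO and empty wells. Activity is reported as area under the curve and its Z-transform within each cell line.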

[7] = BET inhibitor-based combinations targeting novel dependencies in MECOM-rearranged (r) AML: AML-194 cell line (AID 2202237; note: potency is the fitted concentration of half-maximal effect; nearly all actives have a fitted effect of over 40% in size)
Method in brief: as §2

Row | Compound | activation [1] | Potency [2] | Potency [3] | Potency [4] | Potency [5] | Potency [6] | Potency [7]
1 | CCn1c(C(=O)N(C2CC2)C2CC2)cc2c3c(ncn3C)c(Nc3cc(C)n(C)n3)nc21 | -29.5% | inactive | inactive | 16.6 µM (active) | 3.32 µM (active) | – | –
2 | CCN1CCN(c2ccc(Nc3cc(N(C)C(=O)Nc4c(Cl)c(OC)cc(OC)c4Cl)ncn3)cc2)CC1 | 34.2% and 7.14% | inactive | inactive | 13.2 µM (active) | – | – | –
3 | COc1c(Cl)cc2c([nH]c3cnccc32)c1NC(=O)c1cccnc1C | 16.3% | inactive | inactive | – | – | 20.9 µM (active) | 23.5 µM (active)
4 | COc1ccc2cc(-c3nc(-c4ccc(S(C)=O)cc4)[nH]c3-c3ccncc3)ccc2c1 (stereo not drawn) | -7.86% and 8.04% | inactive | inactive | – | inactive | – | –
